SSB-PriA inh: inhibitors of Klebsiella pneumoniae PriA binding to SSB C-terminal tail. AlphaScreen SSBct-PriA binding, biotinylated peptide. actives 0.6% (n = 430,000). inhibition, % at 33 µM; in the data active means inhibition mostly above about 37%, no sharp cut-off; inactive means mostly below about 20%;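 further: plate controls were negative control peptide for no effect and reference peptide for full effect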
FBA Mtb inh: Mtb fructose-bisphosphate aldolase inhibition; actives 2.3% (n = 360,000); AID 588726; purified M. tuberculosis FBA, fluorescence read-out; inhibition, % at 1 µM; P9WQA3;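 further: 0% = vehicle and 100% = reference inhibitor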
Rv3671c protease: Rv3671c (M. tuberculosis) protease inhibition; inhibition, % at 5.96 µM; actives 0.048% (n = 320,000); AID 2606; P9WHR9; in the data active means inhibition above about 38%;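 further: extracellular domain of Rv3671c used as enzyme; 0% = enzyme with DMSO and 100% = no enzyme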
Mtb UGM inh: inhibitors of M. tuberculosis UDP-galactopyranose mutase | actives 0.06% (n = 320,000) | P9WIQ1 | purified UGM, fluorescence polarization probe displacement | inhibition, % at 10 µM | AID 504406; in the data active means inhibition above about 10%, passing the limit was not always enough
Target sequence (P9WIQ1 whole entry, looked up): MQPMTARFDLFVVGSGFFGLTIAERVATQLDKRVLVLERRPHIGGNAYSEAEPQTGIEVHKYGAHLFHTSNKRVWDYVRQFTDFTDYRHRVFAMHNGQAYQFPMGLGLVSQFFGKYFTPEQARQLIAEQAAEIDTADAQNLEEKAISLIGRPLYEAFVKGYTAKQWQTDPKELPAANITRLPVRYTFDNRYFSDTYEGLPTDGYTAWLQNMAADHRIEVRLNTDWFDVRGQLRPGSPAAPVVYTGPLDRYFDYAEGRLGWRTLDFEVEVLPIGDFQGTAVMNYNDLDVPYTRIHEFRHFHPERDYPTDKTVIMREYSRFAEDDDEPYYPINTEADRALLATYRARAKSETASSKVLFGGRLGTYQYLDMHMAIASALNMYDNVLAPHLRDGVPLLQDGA
GDH-TPI counter-1: counter-screen for M. tuberculosis FBA inhibitors: GDH-TPI coupled enzymes; AID 588335; inhibition, % at 4.8 µM; actives 1.2% (n = 360,000); GDH-TPI coupled enzyme counterscreen, NADH absorbance; in the data active means inhibition above about 30%;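 further: 0% = DMSO wells and 100% = wells lacking the enzyme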
Mtb betalactam: beta-lactam sensitization of Mtb H37Rv; inhibition, % at 25 µM; M. tuberculosis H37Rv growth with meropenem, percent inhibition; actives 0.27% (n = 330,000); call rule not given here;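 further: growth measured after seven days incubation then overnight dye step; 0% = bacteria only wells and 100% = bacteria with antibiotic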
Mtb FBA confirm: confirmation of M. tuberculosis fructose-bisphosphate aldolase inhibitors; shares compounds with FBA Mtb inh; purified M. tuberculosis FBA, fluorescence read-out; inhibition, % at 1 µM; actives 78% (n = 5,600); AID 651616;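 further: 0% = vehicle wells and 100% = reference inhibitor wells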
GDH-TPI counter-2: inhibits GDH-TPI coupling enzymes, flagging Mtb FBA hits; shares compounds with FBA Mtb inh; AID 652141; actives 81% (n = 5,600); inhibition, % at 1 µM; GDH-TPI coupled enzyme counterscreen, fluorescence; in the data active means inhibition above about 10%
An asterisk follows results filed as active; ? = inconclusive; / = no result shown; + = active, no number. Most compounds without a hit are left out; they make up all but 3.2% or so of the library. Unless noted, no stated cut-off is given here; in the data, active means inhibition above about 27%; inactive means the rest.

SMILES	SSB-PriA inh	FBA Mtb inh	Rv3671c protease	Mtb UGM inh	GDH-TPI counter-1	Mtb betalactam	Mtb FBA confirm	GDH-TPI counter-2
CC(=O)NN1C(=O)c2ccccc2NC1c1cccnc1 (stereo not given)	1.9	30.2*	-2.0	-1.4	0.3	-3.0	77.0*	72.2*
Cc1ccccc1N(CC(=O)N1CCN(Cc2ccccc2)CC1)S(C)(=O)=O	/	-3.8	/	/	1.8	/	/	/
CCCc1cc(=O)n2[nH]cc(-c3ccc(Cl)cc3)c2n1	-7.2	54.3*	/	-4.2	9.4	97.9	-10.8	-11.0
CCc1ccc(C=Nn2c(C3CCCCC3)n[nH]c2=S)cc1	5.0	/	/	/	/	/	/	/
[O-]C(=C(C(=S)Nc1ccc(Cl)cc1)[n+]1ccccc1)c1ccc(OC(F)F)cc1	1.4	/	/	/	/	/	/	/
Cc1cc(OC(C)C(=O)NCCCn2ccnc2)c2c(C)c(C)c(=O)oc2c1 (stereo not given)	-3.9	79.3*	-3.0	-0.1	11.2	-4.1	133.9*	99.5*
CCN(CC)CCNC(=O)c1cc(-c2ccco2)nc2ccccc12	-7.2	82.3*	-0.2	-1.8	5.1	-0.9	151.9*	129.5*
O=S(=O)(c1cccc(-c2cn3cccnc3n2)c1)N1CCCCCC1	-12.6	62.1*	-7.2	-2.4	5.1	-16.2	58.3*	49.0*
Cc1ccccc1-c1nc(C#N)c(N2CCC(C)CC2)o1	28.8	47.6*	-0.4	-1.0	11.8	-0.1	50.7*	45.6*
COc1ccc2[nH]c3c(=O)n4c(nc3c2c1)SCCC4	-8.9	71.2*	-11.8	-0.2	1.3	0.2	103.5*	87.7*
O=c1[nH]cnc2sc3c(c12)CCN(Cc1ccccc1)C3	11.0	47.4*	-12.3	3.1	14.7	0.3	121.6*	94.1*
COc1cc2c(cc1OC)C(C)N(C(=O)c1cc3c(s1)-c1ccccc1OC3)CC2 (stereo not given)	-11.2	58.8*	-12.7	-0.7	18.8	4.2	36.7*	32.6*
Cc1ccccc1N(CC(=O)N1CCN(c2ccccc2)CC1)S(C)(=O)=O	-1.2	27.7*	-2.1	1.2	3.6	-3.9	52.3*	37.3*
CN1CCSc2ccc(C(=O)NCc3ccccc3)cc21	1.2	95.8*	3.6	2.7	17.9	-1.2	+	167.0*
C=CCNC(=O)/C(C#N)=C/c1c(N2CCN(c3ccc(OC)cc3)CC2)nc2c(C)cccn2c1=O	-0.3	45.9*	-1.0	0.6	15.0	0.1	173.8*	157.9*
O=C(c1ccc([N+](=O)[O-])cc1)N1CCN(c2nc3ccccc3s2)CC1	2.0	/	/	/	/	/	/	/
CN(C)S(=O)(=O)c1cccc(NC(=O)c2cc(-c3cccs3)nc3ccccc23)c1	0.0	27.8*	-118.8	1.5	11.2	?	126.3*	102.7*
COC(=O)CSc1nc2cc(C)cc(C)c2cc1C#N	-18.4	-4.0	-9.5	-0.1	4.3	10.2	/	/
CCOC(=O)c1cn2ccc(C)cc2n1	-3.6	4.8	2.8	1.7	-2.6	0.6	/	/
CCOC(=O)c1oc2ccccc2c1NC(=O)COc1ccc(C(C)C)cc1	-1.0	/	/	/	/	/	/	/
Nc1ccc(C=Cc2ccc(N)cc2)cc1	/	88.0*	/	/	/	/	152.7*	115.8*
COc1nn(C)cc1C(=O)N1CCC(Oc2nccnc2OC)C1 (stereo not given)	-5.0	/	/	/	/	/	/	/
O=c1cc(-c2ccccc2)nc2c(-c3ccccc3)c[nH]n12	-52.0	/	/	/	/	/	/	/
Cn1nnn(-c2ccc(NS(=O)(=O)C3CCCCC3)cc2)c1=O	1.0	/	/	/	/	/	/	/
CC(=O)NN1C(=O)/C(=C2/Sc3ccccc3N2C)SC1=S	-16.9	-6.7	-6.0	1.1	0.0	-4.0	/	/
O=C(c1cc(-c2cccs2)nc2ccccc12)N1CCN(S(=O)(=O)c2cccc(F)c2)CC1	6.8	37.6*	-15.5	1.0	14.8	-4.9	122.8*	91.8*
Cc1c(Cc2ccccc2)c(=O)oc2cc(OCC(=O)NCC(O)c3ccccc3)ccc12 (stereo not given)	1.6	79.5*	1.0	0.9	11.8	-4.4	+	+
Clc1ccccc1C1=CC(c2ccco2)n2ncnc2N1 (stereo not given)	-5.5	35.2*	2.9	-3.3	14.2	-5.2	156.4*	126.3*
